High-throughput results as filed in PubChem.
HTT ATP protect: Huntington cell model cytoprotection by ATP luminescence | PC12 HTT-Q103 induced, cytoprotection, ATP luminescence, 40 h | Potency, µM (highest dose often 56.4 µM), hits mostly activators | 230,000 compounds, 0.14% hits | AID 1471; active = well fitted curve in the direction sought with a large enough effect; inconclusive = small, poorly fitted or top-dose-only effect, or another doubt; inactive = no such curve, though single readings can be large; an effect the other way counts as inactive or inconclusive; note: nearly all actives have a fitted effect of over 45% in size
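ATP quantification (ATPlite) reports survival of PC12 cells in which tebufenozide, 100 nM final, switches on Htt exon 1 with 103 glutamines linked to GFP; compounds are titrated.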
TRb SRC2 PPI: TRbeta-SRC2 interaction inhibition | Potency, µM (highest dose often 106 µM), hits mostly inhibitors | TRbeta-SRC2 peptide binding, fluorescence polarization; receptor liganded with 1 µM T3 | 280,000 compounds, 0.065% hits | P10828; active = well fitted curve in the direction sought with a large enough effect; inconclusive = small, poorly fitted or top-dose-only effect, or another doubt; inactive = no such curve, though single readings can be large; an effect the other way counts as inactive or inconclusive; note: nearly all actives have a fitted effect of over 50% in size
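Human TRb ligand-binding domain (0.6 uM) is mixed with 20 nM Texas Red SRC2 peptide and 1 uM T3; after compound addition and 5 hr at ambient temperature, polarization is measured and normalized to unbound and bound controls.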
HTT aggregate: inhibitors of mutant huntingtin aggregate formation in PC12 cells; PC12 HttQ103-GFP aggregates, Acumen cytometry, 40 h; Potency, µM (top dose mostly 46.1 µM), hits mostly inhibitors; 220,000 compounds, 1.1% hits; AID 1688; active = well fitted curve in the direction sought with a large enough effect; inconclusive = small, poorly fitted or top-dose-only effect, or another doubt; inactive = no such curve, though single readings can be large; an effect the other way counts as inactive or inconclusive; note: nearly all actives have a fitted effect of over 60% in size
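Using laser scanning cytometry, GFP-positive aggregates were counted after lysis of PC12 cells induced with 100 nM tebufenozide to express HTT exon 1 Q103–GFP. Compounds were tested in titration.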
KDM4E inh: JMJD2E (human) inhibition; B2RXH2; JMJD2E catalytic domain, FDH-coupled NADH fluorescence (FDH is formaldehyde dehydrogenase); Potency, µM (top dose mostly 57.1 µM), usual class: inhibitors; 230,000 compounds, 1.6% hits; AID 2147; active = well fitted inhibition curve with a large enough effect, not every such curve was filed as active; inconclusive = small, poorly fitted or top-dose-only effect, or another doubt; inactive = no such curve, though single readings can be large or run the other way; note: nearly all actives have a fitted effect of over 50% in size
Target sequence (B2RXH2 1-337 limits assumed): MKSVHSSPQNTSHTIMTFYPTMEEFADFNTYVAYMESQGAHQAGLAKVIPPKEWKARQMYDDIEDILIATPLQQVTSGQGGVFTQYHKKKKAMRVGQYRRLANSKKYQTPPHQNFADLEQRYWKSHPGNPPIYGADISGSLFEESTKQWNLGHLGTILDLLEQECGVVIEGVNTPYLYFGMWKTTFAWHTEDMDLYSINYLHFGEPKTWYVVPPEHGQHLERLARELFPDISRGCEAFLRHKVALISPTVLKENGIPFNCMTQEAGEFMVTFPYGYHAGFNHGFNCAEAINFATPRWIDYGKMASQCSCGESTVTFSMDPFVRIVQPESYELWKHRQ
Coupling enz: coupling enzyme interference in Giardia aldolase counter-screen | coupling enzyme system counterscreen, AmpLite Red fluorescence | activity change, negative = inhibition, % at 58.2 µM, hits read low | 290,000 compounds, 0.67% hits | AID 2472; in the data active = activity change below about -30%
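Counterscreen of the coupled detection system alone, without aldolase: glyceraldehyde-3-phosphate coupling enzymes plus AmpLite Red readout. Compounds at 57.5 uM final, 10 min RT preincubation, 20 min RT reaction, fluorescence 525/598 nm.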
TR SRC2 fluor cs: alters Texas Red total fluorescence, flagging assay interference; TRb/SRC2 Texas Red total fluorescence interference; Potency, µM (top dose mostly 106 µM); 280,000 compounds, 0.29% hits; active = well fitted curve in either direction with a large enough effect; inconclusive = small, poorly fitted or top-dose-only effect
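Human TRβ ligand-binding domain (0.6 uM) and Texas Red SRC2 peptide (20 nM) in Tris buffer with 1 uM T3 and 5% DMSO were incubated with pinned compound for 5 hr at ambient temperature. Total fluorescence was computed as S + 2P (555/632 nm).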
CASP1 redox cat: inhibits human caspase-1 in catalase buffer, redox counter-screen; shares compounds with Coupling enz; caspase-1 Ac-WEHD-AFC fluorescence rate, catalase buffer; Potency, µM (titrated, usually from 57.5 µM), most hits filed as inhibitors; 30 tested, under 10 active; AID 888
Casp1 confirm: confirmation of allosteric or competitive inhibitors of human caspase-1. shares compounds with Coupling enz. purified caspase-1, fluorogenic substrate cleavage. Potency, µM (top dose mostly 57.5 µM), actives largely listed as inhibitors. 60 compounds, 20% hits
Casp7 confirm: blocks human caspase-7 activity in concentration-response; shares compounds with Coupling enz; recombinant caspase-7, fluorogenic substrate cleavage; Potency, µM (series often up to 57.5 µM), usual class: inhibitors; 60 tested, under 10 active; AID 897; active = well fitted inhibition curve with a large enough effect in the main read-out, with a control signal flat, not every such curve was filed as active; inconclusive = small, poorly fitted or top-dose-only effect, or a change in a side signal; inactive = no such curve, though single readings can be large or run the other way
Casp7 cysteine: counter-screen for redox active caspase-7 inhibitors: cysteine buffer | caspase-7 enzyme with cysteine, fluorogenic substrate, redox counterscreen | 60 tested, under 10 active | Potency, µM (top dose mostly 57.5 µM), most hits filed as inhibitors | shares compounds with Coupling enz
CASP7 redox cat: counter-screen for redox active caspase-7 inhibitors: catalase buffer; shares compounds with Coupling enz; Potency, µM (doses to about 57.5 µM), actives largely listed as inhibitors; Caspase-7 Ac-DEVD-AFC fluorescence rate, catalase buffer; 30 tested, under 10 active
Casp1 cysteine: caspase-1 inhibition with cysteine present | shares compounds with Coupling enz | recombinant caspase-1, fluorogenic substrate, cysteine buffer | Potency, µM (doses to about 57.5 µM), hits mostly inhibitors | 60 tested, under 10 active | AID 929
A number is an active result; 0 = inactive; ? = inconclusive; - = not tested or not shown; [ ] = remark or other dose. Hits are enriched below; roughly 2% of the tested compounds scored in any of these assays. Unless noted, calls come from the whole dose curve; as a rule, active = well fitted inhibition curve with a large enough effect in the main read-out, with a control signal flat; inconclusive = small, poorly fitted or top-dose-only effect, or a change in a side signal; inactive = no such curve, though single readings can be large or run the other way.

SMILES | HTT ATP protect | TRb SRC2 PPI | HTT aggregate | KDM4E inh | Coupling enz | TR SRC2 fluor cs | Casp1 confirm | Casp7 confirm | Casp7 cysteine | Casp1 cysteine | others
CCc1cccc(C)c1NC(=S)NCCc1c(C)[nH]c2ccc(C)cc12 | - | 0 | ? | 0 | 0 | 0 | - | - | - | -
COc1ccc(N2CCN(C(=O)CSc3nc(-c4ccc(C(C)C)cc4)no3)CC2)cc1 | - | 0 | - | - | - | 0 | - | - | - | -
COc1cc(/C=C(/C#N)c2nc3ccccc3[nH]2)ccc1OCc1ccc(C(=O)O)o1 | 0 | 0 | 0 | 0 | - | 0 | - | - | - | -
O=C1C(Cl)=C(NCCN2CCOCC2)C(=O)c2ncccc21 | 0 | ? | - | 0 | 0 | 0 | 2.5µM | ? | 0 | 0
COc1ccc(C2CC(=O)N3CN(c4ccc(C)c(Cl)c4)CSC3=C2C#N)cc1OC (centres undefined) | 0 | 0 | 0 | 13µM | -38 | 0 | 0 | 0 | 0 | 0 | CASP1 redox cat=0;CASP7 redox cat=0
O=C(O)c1cc(O)c2c(c1)C(=O)c1cccc(O)c1C2=O | 0[1.9 µM] | 0 | 0 | 28µM | 0 | ? | ? | 0 | 0 | ? | CASP1 redox cat=?;CASP7 redox cat=0
O=C(Nc1ccccc1)c1ccc2ccccc2n1 | 0 | 0 | 0 | 0 | 0 | 0 | - | - | - | -
Cc1ccc(/C=C/c2onc(C)c2S(=O)(=O)N2CCC(C(=O)N3CCN(c4ccccc4F)CC3)CC2)cc1 | - | 0 | - | - | - | 0 | - | - | - | -
Nc1ccc(N)c(Cl)c1 | 0 | ? | - | - | - | 0 | 0 | 0 | 0 | 0
Cc1ccc(CNc2ccc(O)cc2)cc1 | 0[10 µM] | 28µM | 0 | 11µM | -46 | 0 | 0 | 0 | 0 | 0
COc1ccc(OC)c(CNC(=O)C(C)n2c(C)c3cnn(-c4ccccc4)c(=O)c3c2C)c1 (centres undefined) | - | 0 | - | - | - | 0 | - | - | - | -
CC(=O)n1nc(-c2ccco2)nc1SCc1ccccc1 | 0[10 µM] | 0 | 0 | 0 | 0 | 0 | 0 | 0 | 0 | 0
